Compound activity deposited in PubChem BioAssay by Broad Institute.
Tgondii IFNg: inhibitors of Toxoplasma gondii growth with IFN-gamma. Toxoplasma gondii growth in IFN-gamma-treated host cells; active compounds read low. activity change, negative = inhibition, % (concentration not given with the values). 3.8% of 69,000 active; in the data active = activity change below about -70%, passing the limit was not always enough;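 also: host cells are HeLa cells infected with Toxoplasma gondii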
An asterisk follows results filed as active; ! = not confirmed by another sample. The full list was thinned out, with hits kept by preference.

SMILES	Tgondii IFNg
COCC(=O)N1C[C@H](C)[C@@H](OC)CN(C)C(=O)c2ccc(NC(=O)Nc3cccc(F)c3)cc2OC[C@@H]1C	-35.0
COCCNC(=O)[C@H]1C[C@H]2CCN(Cc3csc(C)n3)C[C@H]2O1	-0.2
Cc1ccc(S(=O)(=O)N2CCC3(CCCN(CC4CCOCC4)C3)C2)cc1 (centres undefined)	26.3
Cn1cc(C(=O)NCc2csc(N3CCCC3)n2)ccc1=O	38.1
Cc1ccc(C)c(-n2c(C)cn3c4c(=O)n(CCN5CCOCC5)c(=O)n(C)c4nc23)c1	-76.5*
CCO[C@@H]1CC[C@@H]2[C@@H]1OCCN2C(=O)c1cn2cc(Cl)ccc2n1	1.6
CCOc1ccccc1CNc1nc(-c2nnc(-c3ccc(OC)cc3)o2)nc2ccccc12	-13.1
Cc1ccc(C(=O)N2CCc3c([nH]c4ccccc34)C2c2cccc(C)c2)cc1 (centres undefined)	207.5
COC(=O)c1c(NCCN2CCC(C)CC2)c2cccc(Cl)c2[nH]c1=O	19.1
CCCCC1CCC(C(=O)Nc2cc(C)nn2-c2ncnc3c2cnn3-c2ccc(C)cc2C)CC1 (centres undefined)	20.6
CCOC(=O)C1CCN(C(=O)c2nc(-c3ccc(Cl)cc3)n3c2CCCCC3)CC1	-69.2
CS(=O)(=O)N1CCC2(CC1)CC(C(=O)N1CCOCC1)c1ccccc12 (centres undefined)	64.6
COc1cccc(-c2nc3c(s2)CN(S(=O)(=O)c2ccc(F)cc2)CC3)c1	-78.6*
CC(C)[C@H](C(=O)Nc1ccc(C(=O)NO)cc1)c1ccccc1	-82.8*
Cc1cccc(NC(=O)COc2nc(C)nc3ccccc23)c1	-7.7
Cc1ccc2c(n1)N(C)CCN(S(=O)(=O)c1ccc(C)c(F)c1)C2	6.7
CN1CCN(CCOc2cc(OC3CCOCC3)c3c(Nc4c(Cl)ccc5c4OCO5)ncnc3c2)CC1	15.9
CC(C)CN(Cc1ccsc1)C(=O)c1coc(CN2CCOCC2)c1	0.8
CC(C)Cn1cncc1CN1CC(C(=O)O)CC1=O (centres undefined)	7.0
O=C(/C=C/c1cccc(S(=O)(=O)Nc2ccccc2)c1)NO	-71.1*
Cc1ccc(NC(=O)Cn2ncc3c(N4CCN(c5ccccn5)CC4)ncnc32)cc1Cl	-73.7*
COc1cc2c(cc1OC)C(C)=NC1(CCCCC1)C2	24.1
COc1cc2c(cc1CN1CCCC1c1ccccn1)OCCCO2 (centres undefined)	-42.7
CCOCC1CN(Cc2c(C)noc2C)Cc2ncn(C)c21 (centres undefined)	-47.4
COc1ccc(S(=O)(=O)Nc2ccc3c(c2)C(=O)N([C@@H](C)CO)C[C@@H](C)[C@H](CN(C)S(=O)(=O)c2ccc(Cl)cc2)OCCCC[C@H](C)O3)cc1	-102.2*
SMILES	Tgondii IFNg
O=C(CCC1C(=O)Nc2ccccc21)NCc1cc(Cl)c2c(c1)OCCCO2 (centres undefined)	1.2
CS(=O)(=O)N1Cc2ccccc2C2(CCN(C(=O)c3cnc[nH]3)CC2)C1	1.4
Clc1ccc(CSc2nnc(-c3c[nH]c4ccccc34)o2)cc1	-57.9
CN(Cc1nc(-c2ccccc2)no1)C(=O)C1CC2(CCNCC2)CN1 (centres undefined)	37.0
COC(=O)C1=C(C)NC(C)=C(C(=O)OCC(C)C)C1c1ccccc1[N+](=O)[O-] (centres undefined)	17.3
COc1ccc2c(c1)c(CC(=O)N1CCOCC1)c(C)n2C(=O)c1ccc(Cl)cc1	-1.3
O=C(c1cn[nH]n1)N1CCCC1c1nc2ccc(F)cc2[nH]1 (centres undefined)	14.2
CCOC(=O)c1cccnc1-c1cccc(NC(C)=O)c1	13.5
CC1CCCCN1C1CN(Cc2cc(F)ccc2O)C1 (centres undefined)	1.4
O=C1C[C@H]2[C@H](CCN2S(=O)(=O)c2ccccc2F)N1	-15.6
Cc1nc(C)c(C(=O)N2CC(C(=O)N3CCCCCC3)C2)o1	-4.7
COc1ccc(-c2c(C)nn3c(C4CCN(Cc5ccccc5)C4)ccnc23)cc1OC (centres undefined)	-10.5
O=C(NCc1ccccc1Cl)c1c(O)c2cccnc2n(-c2ccc(F)cc2)c1=O	115.3
CN1C(=O)CC2C1CCN2S(=O)(=O)Cc1ccccc1 (centres undefined)	-41.4
CCNC(=O)c1ccc(-c2nc(CN3CCN(c4ccccc4)CC3)c(C)o2)cc1	45.1
CCN1C(=O)CCc2cc(NC(=O)CCc3ccccc3OC)ccc21	10.7
Cn1c(Cc2ccccc2)nnc1SCc1c(F)cccc1Cl	8.6
CC(C)(C)OC(=O)N1CCCCCC1C1Cc2ccccc2C1=O (centres undefined)	-2.4
Cc1cc(C(=O)NCCc2c[nH]c3ccccc23)c2c(=O)n(C)c(=O)n(C)c2n1	37.1
COc1ccc(CCN(C)CCCOc2ccc(S(=O)(=O)c3c(C(C)C)c4ccccc4n3C)cc2)cc1OC	-73.0*
COc1ccc(S(=O)(=O)N2CCc3nc(-c4cccc(OC)c4)sc3C2)cc1	-9.3
CCOc1ccc(Cc2nccc3cc(OCC)c(OCC)cc23)cc1OCC	-83.0*
CSc1sc(-c2nc(C)cs2)c(C)c1-c1ccn[nH]1	-85.6*
Cn1nc(C(F)(F)F)cc1-c1ccc(NC(=O)Nc2cccc(C(F)(F)F)c2)s1	-90.2*
CN1CCCCC1CCNC(=O)c1ccc(N2CCNCC2)nc1 (centres undefined)	1.2
SMILES	Tgondii IFNg
Cc1cc(C)c(NC(=O)C(=O)NCCc2sc(-c3ccc(Cl)cc3)nc2C)c(C)c1	-26.5
O=C(NCc1ccc(F)cc1F)c1cc(-c2cnc(-c3cccnc3)nc2)cn1CC1CC1	9.2
CN(C)C(=O)N1CCc2onc(C(=O)Nc3cccnc3)c2C1	206.8
O=C(CCCN1CCN(c2ccccn2)CC1)c1ccc(F)cc1	8.6
CS(=O)(=O)c1ccc(-c2cc(N)nc3[nH]ccc23)cc1	4.0
COc1cccc(CNC(=O)CN2C(=O)CCc3cc(S(=O)(=O)N4CCCC4)ccc32)c1	-13.1
Clc1ccc(-c2nc(C34CC5CC(CC(C5)C3)C4)cs2)cc1	67.6
N#Cc1cc2cc3c(cc2nc1NCCNC(=O)Cc1ccccc1)OCO3	22.3
Cc1ccc(CNC(=O)Cn2ncc3c(N4CCCCCC4)ncnc32)cc1	-43.9
COc1cccc(-c2nc3c(s2)CN(S(=O)(=O)c2c(C)cc(C)cc2C)CC3)c1	-97.9*
Cc1c(N)cccc1Cn1ccc(OCCc2cccs2)cc1=O	28.8
Cc1[nH]cnc1-c1nccn1CCCN(C)C	-3.1
O=C(C1CCOCC1)N1CCC2(CCN(Cc3cccnc3)C2)CC1	-26.3
COc1ccc(-n2c(CC#N)nnc2SCc2c(C)c(C)c(C)c(C)c2C)cc1	-89.3*
CCCCNc1c(C(=O)OC)c(=O)[nH]c2c(Cl)cccc12	-23.3
CC(=O)[C@@]1(O)CC[C@H]2[C@@H]3C[C@H](C)C4=CC(=O)CC[C@]4(C)[C@H]3CC[C@@]21C	4.8
COc1ccccc1OC1CCN(C(=O)c2ncc[nH]2)CC1	2.7
COc1cccc(C(=O)N2CCC3(CC2)NC(=O)c2cc(C)ccc2N3C)c1	11.4
Cc1cc(C)cc(C(=O)N2CCc3c(CNc4ncccn4)nn(C)c3C2)c1	12.6
COc1ccc(Nc2nccc(NCCO)n2)cc1	84.8
Cc1ccccc1-c1ccccc1C(=O)N1CCC2(CN(C)C(=O)O2)C1 (centres undefined)	5.5
O=C(CC1SC2=NCCN2C1=O)NCc1cccc(N2CCCCC2)c1 (centres undefined)	-3.6
O=C1NCc2c1c1c3ccccc3[nH]c1c1[nH]c3ccccc3c21	1.5
CN(C)c1ccc(C(=O)NCCCCCCC(=O)NO)cc1	-88.4*!
